In the library only some 3.6% were active in any assay of this set; here they are far more common.
Pf apPOL block = Pf-apPOL DNA polymerase inhibition | inhibition, % at 10 µM | 210,000 compounds, 0.25% hits | AID 1794808 | Recombinant Pf-apPOL, molecular beacon fluorescence, 1.5 h
mHTT-CaM PPI inh = mHTT-calmodulin interaction abrogation | P42858 | AlphaScreen His-mHTT/GST-CaM binding, luminescence | inhibition, % at 15 µM | 190,000 compounds, 3.6% hits
Large screens that a line does not name were inactive. No stated cut-off is given here; in the data, active means inhibition above about 50%; inactive means the rest.

COc1cc(NC(=O)Cc2ccc(OC)c(OC)c2)c2ncccc2c1	none
Cc1ccccc1-n1nc2c(c1NC(=O)CSCc1ccccc1)CSC2	mHTT-CaM PPI inh 81
COc1cc(OC)c(OC)cc1CN1CCc2nc(Nc3ccc(F)cc3)ncc2C1	mHTT-CaM PPI inh 70
COc1c(C(=O)NC2CC2)sc2cc(Cl)ccc12	none
Cc1ccc(C(=O)N2CCC(n3c(-c4ccoc4)nc4cccnc43)C2)cc1F (stereo not drawn)	none
COc1ccc(-c2c3c(=O)n(C)c(=O)n(C)c3cn2-c2ccccc2C)cc1	Pf apPOL block 54
COc1ccc(CNC(=O)NC2CCN(c3nccnc3OC)C2)cc1 (stereo not drawn)	none
CC(=O)N1CCN(CC(=O)N2N=C(c3ccc(F)cc3)CC2c2ccccc2)CC1 (stereo not drawn)	none
O=S(=O)(c1cccn2cnnc12)N(Cc1cccc(F)c1)c1ccc(F)c(F)c1	none
O=C(NC1CCN(c2ccccc2C(=O)NC2CC2)CC1)c1ccccc1F	none
CCOC(=O)N1CCC2(CC1)N=C(c1ccc(F)cc1)CC(c1cc(Cl)ccc1O)N2 (stereo not drawn)	none
C[C@@]12CCC=C[C@H]1[C@H](c1ccc(/C=C/c3ccccc3)cc1F)N(Cc1ccccc1)C2=O	none
c1ccc2c(c1)nnn2CCSCCn1nnc2ccccc21	none
COC(=O)c1ccc(=O)oc1	none (no result: Pf apPOL block)
COc1ccccc1CNC(=O)C1CCc2nc(N3CCCCC3)ncc2C1 (stereo not drawn)	none
COc1ccc(-n2nc(C(=O)NCC(=O)N(C)C3CCCCC3)c3ccccc3c2=O)cc1OC	none
Oc1ccccc1-c1cc(-c2ccccc2)no1	none
COc1ccc(Cl)cc1C(=O)Nc1ccc(F)cc1	none
COc1cncc(C(=O)Nc2cc(OC)ccc2OC)c1	none
O=C1C(Nc2ccc(Br)cc2)=C(n2nnc3ccccc32)C(=O)c2ccccc21	none
Nc1cc(N)nc(SCC(=O)Nc2ccccn2)n1	none
CCCN1C(=O)/C(=C\c2nc3ccccc3c(=O)n2-c2ccccc2OC)c2ccccc21	mHTT-CaM PPI inh 56.0
O=C(Nc1nc2c(s1)CCCC2)c1ccc([N+](=O)[O-])o1	Pf apPOL block 64
Clc1ccc2c(c1)SS(Cl)=N2 (stereo not drawn)	mHTT-CaM PPI inh 55 (no result: Pf apPOL block)
N#CC1=C(N)C(C#N)(C#N)C(c2cccs2)C2CC(c3ccccc3)CC=C12 (stereo not drawn)	mHTT-CaM PPI inh 96
Cc1ccc(N(C(=O)c2ccc(C(C)(C)C)cc2)C2C=CS(=O)(=O)C2)cc1 (stereo not drawn)	Pf apPOL block 80
CCc1ccc(S(=O)(=O)N2CCN(Cc3nc4ccccc4[nH]3)CC2)s1	mHTT-CaM PPI inh 100
Nc1nc(-c2cc3cc(Cl)cc(Cl)c3oc2=O)cs1	none
CCCCC[C@H](C)N1C[C@@H](COCc2ccccc2)Oc2cc(N3CCC[C@H]3CO)ccc2S1(=O)=O	none
CN(C)C(=O)c1csc(N2CCN(c3cccc(Cl)c3)CC2)n1	mHTT-CaM PPI inh 53
CC(=O)N1CCN(c2nc3c(s2)CC(C(=O)N2CCCC2)CC3)CC1 (stereo not drawn)	none
CCC(=O)N1CCN(c2ccc(NC(=O)c3ccccc3)cn2)CC1	none
Cc1c2c(n(Cc3c(F)cccc3F)c1C(=O)NCc1ccccn1)CCCC2	none
Cc1ccc(NC(=O)Nc2cccc(Oc3ccc(C)nn3)c2)c(Cl)c1	none
O=C(Cc1csc(NC(=O)c2ccc[nH]c2=O)n1)NCc1cccs1	mHTT-CaM PPI inh 64.5
CN(CC(=O)NCCc1ccccc1)S(=O)(=O)c1ccc2[nH]c3c(c2c1)CCCC3	none
O=C(Cn1cnc([N+](=O)[O-])n1)Nc1cc(Oc2cccc(C(F)(F)F)c2)cc([N+](=O)[O-])c1	mHTT-CaM PPI inh 51
COc1ccc(/C=C2/SC(=Nc3ccccc3Cl)NC2=O)c(OC)c1	none
Cc1ccc(CNS(=O)(=O)c2ccc3[nH]c4c(c3c2)CCCCC4)cc1	none
COCCN(CCOC)Cc1c(O)ccc2c(-c3cc4cc(Cl)ccc4oc3=O)cc(=O)oc12	none
Cc1ccccc1-c1nc2s/c(=C\c3ccc(N(C)C)cc3)c(=O)n2n1	none
O=[N+]([O-])c1cc2c(cc1CN1CCN(c3cccc(Cl)c3)CC1)OCO2	mHTT-CaM PPI inh 77
COc1ccc(-c2c3c(=O)n(C)c(=O)n(C)c3cn2Cc2ccc(Cl)cc2)cc1	mHTT-CaM PPI inh 76
Oc1ccccc1-c1cc(-c2ccccc2)n[nH]1	none
CC(C)C1C(=O)N(Cc2cn(CCC3OCCO3)nn2)CCS(=O)(=O)N1Cc1ccc(-c2ccc(F)nc2)cc1 (stereo not drawn)	none
Cc1noc(-c2cccc(F)c2)c1C(=O)NCc1ccccc1Cl	none
O=C(CSc1nccn1-c1ccccc1)Nc1cc(C(F)(F)F)ccc1Cl	none
N#CC1=C(N)OC(c2ccccc2)=C(n2cncn2)C1c1ccc(Br)cc1 (stereo not drawn)	mHTT-CaM PPI inh 57.0
CCOc1cc(OCC)cc(C(=O)Nc2ccccn2)c1	none
COc1ccc(N(C)C(=O)c2nc(C)n(C3CCN(S(C)(=O)=O)CC3)c2C)cc1	mHTT-CaM PPI inh 86
CCOc1ccc(N=c2scc(-c3ccccc3)n2CCO)cc1	none
COC(=O)CNC(=O)N1CC(C)Oc2ccccc21 (stereo not drawn)	none
COc1ccc(C(=O)NC(NC2CCCCC2)C(Cl)(Cl)Cl)cc1 (stereo not drawn)	none
Cc1nn2c(=O)/c(=C/c3cccc(Br)c3)sc2nc1=O	none
CCc1ccc(-c2cc(O)cc3sc(=O)oc23)cc1	mHTT-CaM PPI inh 73
CN1CCN(Cc2cncc(-c3cc4ccccc4s3)c2)CC1	mHTT-CaM PPI inh 55
CNC(=O)N1CCC(n2c(C)nc(C(=O)Nc3ccccc3)c2C)CC1	none
Nc1c(Br)cc(O)c2c1C(=O)c1ccccc1C2=O	mHTT-CaM PPI inh 83
Cc1cccc(-c2nc(C3CCN(C(=O)COc4ccc(Cl)cc4)CC3)no2)c1	mHTT-CaM PPI inh 80
Cc1ccc(NS(=O)(=O)c2ccc(Cl)cc2)cc1	none
COc1ccc(C)cc1NC(=O)c1cnc(N2CCN(c3ccccn3)CC2)c2ccccc12	none
CC12C(=O)N(c3cccc(C(F)(F)F)c3)C(=O)C1C1C=CC2C1 (stereo not drawn)	none
O=C(Nc1ccc(N2CCOCC2)cc1)c1ccccc1F	none
O=C(Nc1c2c(nn1-c1ccccc1)CSC2)c1cccs1	none
CCN(CC)Cc1c(O)ccc2c1OC(=Cc1ccc(C)cc1)C2=O	none
Cc1ccnc(NS(=O)(=O)c2ccc(C(C)(C)C)cc2)c1	mHTT-CaM PPI inh 100
CN(C)c1ccc(C(NC(=O)Cc2ccccc2)c2ccc3cccnc3c2O)cc1 (stereo not drawn)	none
COc1ccc(-c2cc3nc4c(c(=O)n3[nH]2)CCN(C(=O)c2ccc(C)c(F)c2)C4)cc1	none
CCOc1ccccc1NC(=O)c1cc(S(=O)(=O)N(CC)Cc2ccccc2)ccc1F	none

Compound activity: PubChem BioAssay, University of Kansas High Throughput Screening Laboratory
